# Assay results as given in PubChem BioAssay AID771 (SRMLSC, 2007).
# The whole screen tested about 3,300 compounds, of which about 55 (2%) were called active. The sample holds actives, similar compounds and a random draw of the others, so the mix is not that of the screen.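 The calls were made as follows: active = growth inhibition above 90%, meaning viable cell count by imaging cut by more than 90% versus vehicle controls; inactive = growth inhibition below 90%.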
# Test: HT29 colon tumor cell growth inhibition, primary screen, imaging, high content imaging, 48 h, CellTiter-Glo (AID 771);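 as to condensed nuclei: condensed means Hoechst nuclear area under control median minus 1.5 SD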
# Details: HCS imaging cell count, at 10 µM, stronger effect = higher value; for condensed nuclei: measured here: percent cells with condensed nuclei
# [1] = measured here: ATP CellTiter-Glo viability inhibition
Compound,growth inhibition,growth inhibition [1],condensed nuclei
COc1ccc(-n2ncc3c(Nc4cccc(C)c4)ncnc32)cc1,30.6% (inactive),-2.53%,3.63%
Cc1ccc(-c2nn(C)c(=O)c3ccccc23)cc1CNC(=O)CSc1nc2ccccc2o1,-7.38% (inactive),-4.16%,1%
COC(=O)c1cccc(Nc2cc(C)nc(-c3ccccc3O)n2)c1,91.6% (active),77.4%,8.33%
c1ccc(-c2nc(NCC3CCCO3)c3ccccc3n2)nc1 (stereo not given),16.9% (inactive),30.9%,2.06%
CCNC(=O)Nn1c(C)nnc1C,-8.98% (inactive),-2.65%,1.64%
Fc1ccc(-c2cnc[nH]2)cc1,7.2% (inactive),-20.5%,1.71%
CCCc1cc(NCCCCO)n2c(nc3ccccc32)c1C#N,41.5% (inactive),6.57%,2.71%
CN(C)CCCN1c2ccccc2Sc2ccc(Cl)cc21,92.7% (active),,22.1%
C=C1[C@@H](C)C2[C@H](Cc3ccccc3)NC(=O)[C@]23OC(=O)CC[C@H](O)CCC[C@H](C)C/C=C/[C@H]3[C@@H]1O (stereo not given in full),92.4% (active),,18.2%
Oc1ccccc1-c1nc(NCCN2CCOCC2)c2ccccc2n1,83.2% (inactive),73.4%,16.5%
CC(=N\O)/C(CN(C)C)=N/O,19.1% (inactive),5.48%,2.85%
CCOC(=O)CSC1=C(C#N)C(c2ccc3c(c2)OCO3)CC(=O)N1 (stereo not given),90.1% (active),66.1%,12.2%
C=CCOC(=O)C1=C(C)NC(SCC(=O)N(CC)CC)=C(C#N)C1c1ccco1 (stereo not given),-28.4% (inactive),-41.1%,2.96%
O=C1CCC(=O)N1CN(Cc1ccco1)CN1C(=O)CCC1=O,-33.3% (inactive),-19.2%,2.24%
CCOc1c(C)cc2[nH]c(CCC(=O)O)nc2c1C,26.2% (inactive),7.89%,2.92%
CCN1CCN(c2nc3c(C)cccn3c(=O)c2/C=C(\C#N)S(=O)(=O)c2ccccc2)CC1,9.15% (inactive),7.42%,2.58%
CN(C1CCS(=O)(=O)C1)S(=O)(=O)c1cccc2nsnc12 (stereo not given),-12.3% (inactive),2.06%,8.15%
Cc1ccc(CNC(=O)c2cc3c(=O)n4ccccc4nc3n(Cc3ccco3)c2=N)cc1,38.7% (inactive),10.6%,1.03%
C=CCNc1nc(N2CCCCC2)c(C#N)c2c1CN(Cc1ccccc1)CC2,71.7% (inactive),37%,2.73%
